# Measured values reported in publication PMC4336329 (PLoS ONE, 2015).
# Out of some 310,000 compounds screened, about 14,000 (4.5%) showed an effect of 50% or more. The effect is printed as a negative number. This excerpt belongs to a sample that is enriched for strong results.
# Biological target: human ether-à-go-go-related gene (hERG) potassium channel (human, UniProt Q12809)
# Assay: primary screen, population patch clamp on CHO cells stably expressing hERG; higher = less effect of the substance
# 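Further: peak tail current of the secondary pulse compared with the same well before compound.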
# Sequence of human ether-à-go-go-related gene (hERG) potassium channel (Q12809 whole entry, looked up): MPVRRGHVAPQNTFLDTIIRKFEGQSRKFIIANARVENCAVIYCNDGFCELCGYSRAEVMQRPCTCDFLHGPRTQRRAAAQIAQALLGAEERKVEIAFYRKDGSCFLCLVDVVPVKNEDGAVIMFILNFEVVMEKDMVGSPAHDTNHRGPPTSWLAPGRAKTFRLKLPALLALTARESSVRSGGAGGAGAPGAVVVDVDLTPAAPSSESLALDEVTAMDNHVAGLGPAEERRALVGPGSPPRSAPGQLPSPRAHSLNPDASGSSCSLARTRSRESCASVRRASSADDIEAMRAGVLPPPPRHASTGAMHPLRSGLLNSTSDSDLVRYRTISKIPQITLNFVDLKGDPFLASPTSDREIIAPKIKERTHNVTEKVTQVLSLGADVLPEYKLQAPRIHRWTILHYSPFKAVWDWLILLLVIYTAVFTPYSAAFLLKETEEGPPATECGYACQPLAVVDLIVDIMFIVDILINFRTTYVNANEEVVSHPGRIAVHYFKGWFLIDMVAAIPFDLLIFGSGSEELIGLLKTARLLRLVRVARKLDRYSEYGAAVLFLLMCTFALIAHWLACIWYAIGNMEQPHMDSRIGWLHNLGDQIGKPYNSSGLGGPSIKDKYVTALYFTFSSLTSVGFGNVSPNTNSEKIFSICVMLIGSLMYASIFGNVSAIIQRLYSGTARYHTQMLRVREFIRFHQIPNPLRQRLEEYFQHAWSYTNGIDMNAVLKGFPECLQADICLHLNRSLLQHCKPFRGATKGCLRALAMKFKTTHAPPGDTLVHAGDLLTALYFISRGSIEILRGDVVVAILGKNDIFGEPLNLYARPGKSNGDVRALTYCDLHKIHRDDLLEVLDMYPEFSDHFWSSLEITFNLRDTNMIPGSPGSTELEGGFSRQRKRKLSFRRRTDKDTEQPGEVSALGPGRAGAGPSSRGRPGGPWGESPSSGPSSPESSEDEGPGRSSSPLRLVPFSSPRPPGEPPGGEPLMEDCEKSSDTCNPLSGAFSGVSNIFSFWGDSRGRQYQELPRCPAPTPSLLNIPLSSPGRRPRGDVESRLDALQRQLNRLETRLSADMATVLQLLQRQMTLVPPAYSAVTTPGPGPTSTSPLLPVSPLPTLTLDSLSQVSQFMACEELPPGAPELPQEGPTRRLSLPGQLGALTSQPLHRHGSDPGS
row,Compound,"hERG current change (%, negative = inhibition) at 10uM [%]"
1,O=C(Nc1ccc(-n2cccn2)cc1)C1CCN(Cc2ccsc2)CC1,-81.1
2,Cc1ccc2nc(N/N=C\c3ccc([N+](=O)[O-])o3)nc(-c3ccccc3)c2c1,-72.6
3,OC(CNCCc1ccc(Cl)cc1)COc1cc(Cl)ccc1Cl (stereo not shown),-56.6
4,CCCN1CCC(=O)N([C@H](CO)Cc2ccccc2)CC1,0.476
5,CN(C)C(CNC(=O)c1cccc(C(F)(F)F)c1)c1ccco1 (stereo not shown),-11.8
6,COc1ccc(N(C(=O)CNC(=O)c2ccco2)C(C(=O)NC2CCCCC2)c2ccco2)cc1 (stereo not shown),8.58
7,COc1ccc(N2C(=O)CC(N3CCN(c4ccc(Cl)cc4)CC3)C2=O)cc1 (stereo not shown),-4.94
8,COc1ccc(-c2ccc(C(=O)C3CC3)cc2)cc1,14.7
9,COc1ccc(NC(=O)COc2coc(CN3c4ccccc4CC3C)cc2=O)cc1 (stereo not shown),5.06
10,O=C(Cc1ccccc1F)Nc1ccc(SC(F)F)cc1,14
11,CC1C(=O)C(C)C(c2ccco2)NC1c1ccco1.Cl (stereo not shown),13.9
12,Cc1ccc(NC(=O)Cn2c(=O)n(Cc3ccco3)c(=N)c3c4c(sc32)COC(C)(C)C4)cc1,-7.76
13,COc1cc(NC(=O)c2ccc(N)nc2)cc(C(=O)Nc2cccc(C(F)(F)F)c2)c1,-5.66
14,CCCCn1c(O)c(C(CC)=NCCCN(C)C)c(=O)[nH]c1=O,-29.2
15,CCOc1ccccc1N1CC(C(=O)Nc2c(C)n(C)n(-c3ccccc3)c2=O)CC1=O (stereo not shown),20.7
16,Cc1cnc(NC(=O)CN2CCN(c3ccccc3F)CC2)s1.Cl,12.2
17,CC(=O)N1CCC(=NNc2ccc(S(=O)(=O)N3CCOCC3)cc2[N+](=O)[O-])CC1,-18.2
18,CCOC(=O)c1c(NC(NC(=O)C(C)C)C(Cl)(Cl)Cl)sc2c1CCC2 (stereo not shown),11
19,O=C(CCC1CCN(C(=O)c2ccccc2Cl)CC1)NCc1ccc(F)cc1,-18.9
20,Cc1cccc(NC(=S)N(CCN2CCOCC2)Cc2ccccc2F)c1,-25
21,Cc1ccc(NC(=O)C2CCCN2S(=O)(=O)c2ccc(-c3ccc(=O)[nH]n3)s2)c(C)c1 (stereo not shown),-15.4
22,CCOC(=O)c1cnc2ccccc2c1Nc1cccc(C(=O)O)c1.Cl,15.3

row,Compound,"hERG current change (%, negative = inhibition) at 10uM [%]"
1,O=C(CSc1ccc(F)cc1)Nc1ccc(N2CCOCC2)c(Cl)c1,-20.3
2,CCN(CC(=O)Nc1c(F)cccc1F)C(=O)CCCNC(=O)c1ccc(Cl)cc1,-7.06
3,COCCNC(=O)/C(C#N)=C/c1c(N2CC(C)OC(C)C2)nc2ccccn2c1=O (stereo not shown),-0.67
4,COc1cc(OC)cc(C(=O)N2CCC(C(=O)Nc3ccc4c(c3)OCCO4)CC2)c1,2.48
5,O=C(NC(=S)NNC(=O)[C@H]1C[C@@H]1c1ccccc1)c1ccc(F)cc1,3.86
6,CCOc1ccc(/C=N/NC(=O)c2[nH]c3ccc(C)cc3c2C)cc1,12.4
7,c1ccc(CSc2nnc(-c3ccco3)n2Cc2ccco2)cc1,-34.6
8,COCC(C)n1c(SCc2ccc(C(=O)OC)o2)nc2ccccc2c1=O (stereo not shown),-8.61
9,CCOC(=O)c1oc2ccccc2c1NC(=O)c1ccc(Cl)s1,11.7
10,COc1ccc(OC)c(/C=C(\C)C(=O)c2c(C)cc(C)[nH]c2=O)c1,7.34
11,COc1ccc(-c2cc(-c3ccc(OC)cc3)c(C#N)c(SC)n2)cc1,5.38
12,O=C(N/N=C/c1cccc(O)c1)C(=O)N1CCCCCC1,24.6
13,CC(C)(C)c1ccc(Cn2nnc3c(=O)[nH]c(C4CCN(C(=O)Cc5cccs5)CC4)nc32)cc1,-4.81
14,O=C(Nc1ccc(Cl)cc1)C(c1ccccc1)N1CCOCC1 (stereo not shown),-27.6
15,COc1ccccc1NC(=O)CN1CCC(n2c(C)nc3cc(F)ccc32)CC1,-72.2
16,COc1ccc(C(=O)C23CN4CN(CN(C4)C2)C3)cc1,4.01
17,Cc1nn(C)cc1C1C(C#N)=C(N)N(c2ccc(F)c([N+](=O)[O-])c2)C2=C1C(=O)CCC2 (stereo not shown),11
18,CCC(=O)Nc1ccc(S(=O)(=O)c2ccc(NC(=O)CC)cc2)cc1,0.428
19,O=C(Cc1ccccc1)N/N=C/c1ccc(-c2ccc([N+](=O)[O-])cc2)o1,4.21
20,Br.Cc1nc(C)c(-c2csc(Nc3cccc(O)c3)n2)s1,6.25
21,CCOC(=O)NNC(=O)CCn1c2c(c3ccccc31)CCCC2,-16.4
22,CCOc1ccc(OCCC(=O)OCC(=O)NCc2ccc(Cl)cc2)cc1,8.85

row,Compound,"hERG current change (%, negative = inhibition) at 10uM [%]"
1,O=C(NCCc1cccc(F)c1)[C@@H]1CSC2c3ccccc3C(=O)N21 (stereo partly shown),-13.9
2,CCN(CC)CCCn1c2c(c(SCC(=O)Nc3nccs3)nc1=O)CCC2,-32
3,COc1ccc(-c2nc(Cn3c(SCc4ccc(C)cc4)nc4ccncc43)c(C)o2)cc1OC,-52
4,COc1ccc(CN(C)C(C)C(=O)N(C)CC(=O)Nc2ccc(C)cc2)cc1F (stereo not shown),-57.1
5,COc1ccc(-c2c(C(C)=O)c(C)nc3sc4c(=O)[nH]nnc4c23)cc1,8.95
6,Cc1cc(C)c(OCCNCc2ccccc2)c(C)c1.O=C(O)C(=O)O,-5.71
7,COc1ccc2c(C)cc(SCC(=O)Nc3cccnc3Cl)nc2c1,10.3
8,O=C(Nc1ccc2c(c1)OCO2)C1CCN(S(=O)(=O)c2ccc3c(c2)OCCO3)CC1,7.45
9,O=C(COC(=O)c1cc([N+](=O)[O-])ccc1N1CCOCC1)Nc1ccc(Cl)cn1,-61.5
10,Cc1ccc(COCCN2CCN(S(=O)(=O)c3ccccc3)CCC2=O)cc1,-0.87
11,Cc1[nH]c(C)c(S(=O)(=O)N2CCCCC2)c1C(=O)N1CCCCC1,4.27
12,CCn1c(NCc2ccco2)nc2c1c(=O)n(C)c(=O)n2C,-10.7
13,O=S(=O)(c1ccccc1)c1nc(-c2cccs2)oc1NCc1cccnc1,-50.5
14,CC1CC(C)CN(c2ncnc3c2cnn3C)C1 (stereo not shown),-69.8
15,Cc1ccc(-c2nc3ccccc3c(C(=O)NCc3cccs3)c2C)cc1,-5.33
16,O=C(CN1CCN(Cc2ccc(Cl)cc2)CC1)N/N=C/c1cccc(F)c1,-69.2
17,CCOc1ccc(-c2cnc3n2CCCCC3)cc1,-63.3
18,Cc1ccccc1C(=O)NC(=S)Nc1ccc(S(=O)(=O)N2CCOCC2)cc1,-40
19,Cc1cccc(S(=O)(=O)c2c(N)n(/N=C/c3cccnc3)c3nc4ccccc4nc23)c1,-4.67
20,COc1ccc(C(C(=O)NCc2ccc(F)cc2)N(Cc2cccnc2)C(=O)c2snc(C(N)=O)c2N)cc1 (stereo not shown),-62
21,COc1ccc(C(C(=O)NC2CCCC2)N(C(=O)c2ccoc2C)c2ccccc2)cc1 (stereo not shown),-3.9
22,CC(=O)c1ccc(S(=O)(=O)NC2CC(=O)N(c3ccc4c(c3)OCCO4)C2)cc1 (stereo not shown),5.79

row,Compound,"hERG current change (%, negative = inhibition) at 10uM [%]"
1,O=C(NCc1cccc(F)c1)C1CCC(=O)N(CCc2cccc(F)c2)C1 (stereo not shown),-30.7
2,COc1ccc(N2CCc3c(C)nc(SC)nc32)cc1,3.4
3,Cc1ccc([N+](=O)[O-])cc1S(=O)(=O)Nc1ccccn1,9.5
4,O=C(/C=C/c1ccco1)Nc1ccc(Oc2ccccc2)cc1,-5.74
5,O=C(O)C(=O)O.Oc1ccccc1CN1CCN(C(O)(c2ccccc2)c2ccccc2)CC1,-46
6,Cc1cc(C)cc(NC(=S)NC2CC3CCCC(C2)N3CC(C)C)c1 (stereo not shown),-7.32
7,C1=CCC(CN2CCNCC2)CC1.O=C(O)C(F)(F)F (stereo not shown),9.96
8,CCOC(=O)C1(CC2CCCCO2)CCN(C(=O)Nc2ccc3c(c2)OCO3)CC1 (stereo not shown),15.9
9,Cc1ccc(S(=O)(=O)N2CCN(C(=O)c3ccccn3)CC2)cc1,9.2
10,COC(=O)c1ccc(NC(=O)C[n+]2ccccc2C)cc1.[Cl-],10.1
11,CCCCS(=O)CC(COC)OC(=O)c1ccccc1 (stereo not shown),2.46
12,CC(=O)c1ccc(S(=O)(=O)N2CCN(CC(=O)Nc3ccccc3C(=O)NC3CC3)CC2)cc1,-75.4
13,COC(=O)c1ccc(OCC(O)CN2CCN(CC(O)COc3ccc(C(=O)OC)cc3)CC2)cc1 (stereo not shown),-72.9
14,COc1ccc(NC(=O)CCC(=O)c2ccc(C(C)C)cc2)cc1,27.7
15,CCc1cccc(NC(=O)C2CCCN2S(=O)(=O)c2ccc3c(c2)CC(C)N3C(C)=O)c1 (stereo not shown),-71.2
16,CCOC(=O)c1[nH]c2ccc(OCC)cc2c1NC(=O)CN1CCC2(CC1)OCCO2,-25.7
17,O=C(Nc1ccccc1)/C(=C\c1ccc(F)cc1)NC(=O)c1ccco1,3.87
18,COc1ccccc1CC(NC(C)=O)C(=O)NC1CCN(C(=O)Nc2ccccc2F)CC1 (stereo not shown),28.3
19,COC(=O)C(=NNc1c(C)n(C)n(-c2ccccc2)c1=O)C(=O)OC,9.93
20,O=C(NCC(=O)N(c1cccnc1)C(C(=O)NC1CCCC1)c1ccccc1F)c1ccco1 (stereo not shown),-0.301
21,COc1cc(NC(=O)c2nccn2C)cc(C(=O)Nc2cccc(C(F)(F)F)c2)c1,5.31
22,CCC(=O)c1ccc(OCC(O)CNC(C)c2ccccc2)cc1 (stereo not shown),-14.7
